Experimental data: PubChem BioAssay (NCATS)
Records with an inconclusive call do not appear. Where a call stands in place of a potency, no number is given. Activity calls are given as the source filed them. The call rests on the fitted dose curve; in most records, active means well fitted inhibition curve with a large enough effect; inconclusive means small, poorly fitted or top-dose-only effect; inactive means flat fitted curve, though single readings scatter.

What was measured:
Assay in all cases: qHTS profiling for inhibitors of Plasmodium falciparum proliferation (AID 504749); further: nearly all actives have a fitted effect of over 60% in size
Settings in all cases: P. falciparum in erythrocytes, SYBR Green DNA, 72 h; series mostly up to 28.7 µM
CP268 = test system: CP268
Method in brief: (§1)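 Each compound contacts P. falciparum-infected red blood cells for 72 h at 37 C; lysis buffer (Tris, EDTA, saponin, Triton X, SYBR Green I) is added and fluorescence measured next morning; values normalized to controls.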

CP269 = test system: CP269
Method in brief: as §1

CP286 = test system: CP286
Method in brief: as §1

CP291 = test system: CP291
Method in brief: as §1

CP297 = test system: CP297
Method in brief: as §1

CP305 = test system: CP305
Method in brief: as §1

CP315 = test system: CP315
Method in brief: as §1

CP325 = test system: CP325
Method in brief: as §1

CP329 = test system: CP329
Method in brief: as §1

CP335 = test system: CP335
Method in brief: as §1

DFO2036 = test system: DFO2036
Method in brief: as §1

DIV14 = test system: DIV14
Method in brief: as §1

DIV17 = test system: DIV17
Method in brief: as §1

DIV30 = test system: DIV30
Method in brief: as §1

ECU = test system: ECU
Method in brief: as §1

FAB9 = test system: FAB9
Method in brief: as §1

GB4 = test system: GB4
Method in brief: as §1

HB3 = test system: HB3
Method in brief: as §1

Dd2 = test system: Dd2
Method in brief: as §1

ICS = test system: ICS
Method in brief: as §1
Potency means the concentration at half of the fitted maximal effect.

| Compound | outcome (CP268) | outcome (CP269) | outcome (CP286) | outcome (CP291) | outcome (CP297) | outcome (CP305) | outcome (CP315) | Potency (CP325) | outcome (CP329) | Potency (CP335) | Potency (DFO2036) | Potency (DIV14) | Potency (DIV17) | outcome (DIV30) | Potency (ECU) | outcome (FAB9) | Potency (GB4) | Potency (HB3) | Potency (Dd2) | Potency (ICS) |
| --- | --- | --- | --- | --- | --- | --- | --- | --- | --- | --- | --- | --- | --- | --- | --- | --- | --- | --- | --- | --- |
| CCCCCCCCCCCCCCC[C@H](O)[C@H](N)CO | inactive | inactive | inactive | inactive | inactive | inactive | inactive | inactive | inactive | inactive | inactive | inactive | inactive | inactive | inactive | inactive | inactive | inactive |  |  |
| CC(O)C(O)[C@H]1CNc2nc(N)[nH]c(=O)c2N1 (stereo not given in full) | inactive | inactive | inactive | inactive | inactive | inactive | inactive | inactive | inactive | inactive | inactive | inactive | inactive | inactive | inactive | inactive | inactive | inactive | inactive | inactive |
| c1ccc(C2CN3CCSC3=N2)cc1 (stereo not given) |  |  |  |  |  |  | inactive | 16.9 µM (active) |  | 5.36 µM (active) | 6.31 µM (active) | 2.69 µM (active) | 3.01 µM (active) |  | 8.91 µM (active) |  | 8.49 µM (active) | 3.16 µM (active) | 3.98 µM (active) | 1.26 µM (active) |
| CN1C2CCC1CC(OC(c1ccccc1)c1ccccc1)C2 (stereo not given) |  |  |  |  |  |  | inactive |  | inactive |  |  | 4.78 µM (active) | 3.01 µM (active) |  |  | inactive |  | inactive |  | 0.178 µM (active) |
| CCCCCCCCCCCCCCCCCCOC[C@H](COP(=O)([O-])OCC[N+](C)(C)C)OC | inactive | inactive | inactive | inactive | inactive | inactive | inactive | inactive | inactive | inactive | inactive | inactive | inactive | inactive | inactive | inactive | inactive | inactive | inactive | inactive |
| CC(C)NC[C@H](O)COc1ccc(CC(N)=O)cc1 | inactive | inactive | inactive | inactive |  | inactive | inactive | inactive | inactive | inactive | inactive | inactive | inactive | inactive | inactive | inactive | inactive | inactive | inactive | inactive |
